Screens (PubChem BioAssay)
Tau fluor counter = counter-screen for tau fibril formation inhibitors; tau K18 P301L Alexa594 fluorescence, heparin fibrillization; Potency, µM (top dose mostly 57.7 µM), for inactives: at the top dose activity change, negative = decrease; 280,000 tested, 0.93% active; AID 1463; also: nearly all actives have a fitted effect of over 55% in size
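Human tau K18 P301L (15 uM unlabeled, 0.24 uM Alexa 594-labeled) in 100 mM sodium acetate pH 7 with 20 uM heparin, 6 hr at 37 C. ThT 30 uM added, 1 hr ambient; Alexa 594 FP and total fluorescence read at 555/632 nm.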
Tau fibril ThT = inhibitors of human tau fibril formation, thioflavin T binding; 270,000 tested, 2.1% active; AID 1460; Potency, µM (series often up to 57.4 µM), without a hit: at the top dose activity, negative = inhibition, hits mostly inhibitors; P10636; recombinant tau K18 P301L, heparin-induced fibrillization, ThT fluorescence; also: nearly all actives have a fitted effect of over 55% in size
Target sequence (P10636 561-689 P618L limits assumed): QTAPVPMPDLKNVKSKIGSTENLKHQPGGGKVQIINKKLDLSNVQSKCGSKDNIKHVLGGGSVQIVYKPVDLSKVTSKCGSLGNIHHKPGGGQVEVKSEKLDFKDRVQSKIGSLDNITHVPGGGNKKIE
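Aggregation was driven by heparin (20 uM final) acting on recombinant tau […] bearing P301L in 100 mM sodium acetate pH 7; fibrils were detected with Thioflavin T.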
KDM4E inh = JMJD2E (human) inhibition; Potency, µM (highest dose often 57.1 µM), inactives show at the top dose activity change, negative = inhibition, hits mostly inhibitors; 230,000 tested, 1.6% active; JMJD2E catalytic domain, FDH-coupled NADH fluorescence (FDH is formaldehyde dehydrogenase);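 also: 0% = wells with enzyme and -100% = buffer wells without enzyme; nearly all actives have a fitted effect of over 50% in size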
Target sequence (B2RXH2 1-337 limits assumed): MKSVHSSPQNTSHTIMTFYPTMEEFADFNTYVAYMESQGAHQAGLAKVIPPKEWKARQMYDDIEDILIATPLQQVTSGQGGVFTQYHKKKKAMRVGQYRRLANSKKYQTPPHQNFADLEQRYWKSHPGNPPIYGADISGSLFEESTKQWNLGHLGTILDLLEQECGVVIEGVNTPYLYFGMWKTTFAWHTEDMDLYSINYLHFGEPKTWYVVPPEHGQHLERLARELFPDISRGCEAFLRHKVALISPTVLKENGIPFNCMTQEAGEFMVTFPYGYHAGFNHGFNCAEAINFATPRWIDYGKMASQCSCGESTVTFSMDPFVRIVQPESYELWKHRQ
TexasRed fluor = Texas Red fluorescence interference in TRb-SRC2 counter-screen | Potency, µM (titrated, usually from 106 µM), without a hit: at the highest dose fluorescence change, negative = quenching | TRb/SRC2 Texas Red total fluorescence interference | 280,000 tested, 0.29% active; active = well fitted curve in either direction with a large enough effect; inconclusive = small, poorly fitted or top-dose-only effect
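Human TRβ ligand-binding domain (0.6 uM) and Texas Red SRC2 peptide (20 nM) in Tris buffer with 1 uM T3 and 5% DMSO were incubated with pinned compound for 5 hr at ambient temperature. Total fluorescence was computed as S + 2P (555/632 nm).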
Tau fibril FP = blocks human tau fibril formation measured by polarization | K18 P301L tau heparin fibrillization, Alexa594 FP, 6 h | Potency, µM (highest dose often 57.7 µM), for the others: at the highest dose activity, negative = inhibition, most hits filed as inhibitors | 280,000 tested, 0.39% active | AID 1468; also: nearly all actives have a fitted effect of over 55% in size
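Heparin (20 uM) drove fibril formation of recombinant tau K18 P301L, 15 uM unlabeled with 0.24 uM Alexa 594 label, for 6 hr at 37 C in 100 mM sodium acetate pH 7. Fluorescence polarization (555/632 nm) read 1 hr after 30 uM ThT.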
TRb SRC2 PPI = TRbeta-SRC2 interaction inhibition; TRbeta-SRC2 peptide binding, fluorescence polarization; receptor liganded with 1 µM T3; 280,000 tested, 0.065% active; P10828; Potency, µM (doses to about 106 µM), for the others: at the top dose activity change, negative = inhibition, hits mostly inhibitors;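 also: plate controls were bound peptide for no effect and peptide without receptor for full effect; nearly all actives have a fitted effect of over 50% in size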
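Assay buffer: 20 mM Tris-HCl, 100 mM NaCl, 10% glycerol, 1 mM EDTA, 0.01% NP-40, 1 mM DTT, 1 uM T3, 5% DMSO; TRb LBD 0.6 uM, Texas Red SRC2 20 nM; FP after 5 hr.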
* = called active by the depositor; ? = inconclusive; nt = no result given; ! = not active in a repeat; [ ] = remark or other dose. An excerpt weighted towards active compounds, which were near 3.5% of everything screened. Unless noted, calls follow the shape of the dose curve; as a rule, active = well fitted curve in the direction sought with a large enough effect; inconclusive = small, poorly fitted or top-dose-only effect, or another doubt; inactive = no such curve, though single readings can be large; an effect the other way counts as inactive or inconclusive. Unless noted, % is scaled to controls: 0 for no effect and ±100 for the full control effect; potency is read from the fitted curve at half-maximal effect.

SMILES | Tau fluor counter | Tau fibril ThT | KDM4E inh | TexasRed fluor | Tau fibril FP | TRb SRC2 PPI
COC(=O)CCCC1=CC2=CC(=O)C(C)(OC(=O)c3cccs3)C(=O)C2=CN1Cc1ccccc1 (stereo unspecified) | -5%[11.6 µM] | 13µM*! | -19%[11.4 µM] | 0%[11.2 µM] | ? | 7%[11.2 µM]
COc1ccc(NC(=O)Nc2nnc(-c3ccccc3SCc3ccccc3)s2)cc1 | 3.5µM*[quencher] | -6% | 5% | 0% | ? | -3%
COc1ccc2oc(=O)c(-c3csc(Nc4cccc(O)c4)n3)cc2c1 | 6.3µM*[quencher] | 13µM* | ? | -15% | -4% | 10%
COc1ccccc1OCC(=O)N/N=C/C=C/c1ccc([N+](=O)[O-])o1 | -21% | 14µM* | -4% | -1% | -4% | -2%
COC(=O)CCCC1=CC2=CC(=O)C(C)(OC(=O)CCc3ccccc3)C(=O)C2=CO1 (stereo unspecified) | ? | 25µM*! | ? | ? | ? | 4%
Cc1ccc(NC(=O)CCNS(=O)(=O)c2ccc3c(c2)oc(=O)n3C)c(C)c1 | -6% | -7% | -2% | 0% | -4% | -2%
Cc1cc(C)cc(NC(=S)NCc2ccc3[nH]c4c(c3c2)CCCC4)c1 | 10µM*[quencher] | ? | 0% | -7% | ? | -2%
Cc1cc(Nc2ccccc2)nn1C(=O)c1ccccc1 | ? | -13% | -11% | -6% | 15% | -15%
O=C(Nc1ccccc1Cl)c1ccccc1 | -2% | -5% | 15% | -1% | 3% | -3%
CCCCC[n+]1ccn(C2=C([O-])c3ccccc3C(=O)/C2=N\S(=O)(=O)c2ccc(Br)cc2)c1 | ? | 11µM* | -7% | -3% | ? | -1%
Nc1c(C(=O)Nc2ccccc2Br)sc2nc(-c3cccs3)ccc12 | 3.2µM*[quencher] | ? | nt | -22% | ? | 9%
CN(/N=C/c1ccc(O)cc1O)c1nc(-c2ccccc2)cc(-c2ccccc2)n1 | 14µM*[quencher] | ? | -4% | 1% | ? | 8%
CC(=O)NC(C)C(=O)OCC(=O)c1ccc(-c2ccccc2)cc1 (stereo unspecified) | 4% | -13% | ? | -5% | 3% | -1%
Clc1ccc(Nc2nc(C3CC3)cs2)cc1 | 16µM*[quencher] | ? | -7% | 0% | ? | 0%
Cc1ccc(-c2nc3cc(NC(=O)Cc4ccc(Cl)cc4)ccc3o2)cc1 | -13% | 0% | nt | -8% | -13% | 4%
COc1ccc(N2CCN(C(CNC(=O)C(=O)NCc3cccnc3)c3cccnc3)CC2)cc1 (stereo unspecified) | -8% | -16% | nt | 56µM*[quencher] | 8% | -20%
Cc1cc(C)c2nc3s/c(=C/c4ccccc4)c(=O)n3c2c1 | -24% | 28µM* | 0% | -2% | ? | -9%
CSCC[C@H](NC(=O)OC(C)(C)C)C(=O)N/N=C/c1cccc2cccnc12 | -20% | ? | ? | -3% | -3% | -2%
CC1CCCCN1CC(=O)Nc1ccccc1Sc1ccccc1 (stereo unspecified) | -6% | -16% | 1% | 3% | 7% | 1%
O=C(O)CC1S/C(=N/N=C/C=C/c2ccccc2[N+](=O)[O-])NC1=O (stereo unspecified) | -6% | -15% | ? | -4% | 4% | -5%
O=C(c1ccc(Cl)cc1)N1CCC(O)(CSc2ccc(Cl)cc2)CC1 | -14% | -2% | 0% | 3% | 1% | -7%
CCOc1ccc(N(C)C(=O)c2oc(=O)c3ccccc3c2-c2ccccc2)cc1 | -20% | -15% | nt | -8% | -4% | 10%
O=C(c1sccc1Br)N1CCN(Cc2ccc3c(c2)OCO3)CC1 | -2% | -2% | 7% | -7% | -3% | -6%
Cc1cc(C)c(NC(=O)CSc2nc3nc(C)cc(C)n3n2)c(C)c1 | -20% | -12% | nt | 20µM*[quencher] | -13% | -9%
Cc1cccc(N2C(=O)CC(NNc3nc4ccccc4s3)C2=O)c1 (stereo unspecified) | -3% | -16% | -8% | 2% | 6% | 6%
